Screens from PubChem.
TRPML1 blocker = human mucolipin-1 channel inhibition | TRPML1-inducible cells, Ca2+ dye fluorescence, FDSS; active compounds read low; inhibition of EC80 agonist-evoked calcium signal | 0.02% of 390,000 active | activity change, negative = inhibition, % (concentration not given with the values) | Q9GZU1; in the data active = activity change below about -50%; inconclusive = between about -30% and that limit;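 also: stimulus is agonist 54-4 at its EC80 concentration; % is scaled to controls: 0 for no effect and ±100 for the full control effect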
Target sequence (Q9GZU1 whole entry, looked up): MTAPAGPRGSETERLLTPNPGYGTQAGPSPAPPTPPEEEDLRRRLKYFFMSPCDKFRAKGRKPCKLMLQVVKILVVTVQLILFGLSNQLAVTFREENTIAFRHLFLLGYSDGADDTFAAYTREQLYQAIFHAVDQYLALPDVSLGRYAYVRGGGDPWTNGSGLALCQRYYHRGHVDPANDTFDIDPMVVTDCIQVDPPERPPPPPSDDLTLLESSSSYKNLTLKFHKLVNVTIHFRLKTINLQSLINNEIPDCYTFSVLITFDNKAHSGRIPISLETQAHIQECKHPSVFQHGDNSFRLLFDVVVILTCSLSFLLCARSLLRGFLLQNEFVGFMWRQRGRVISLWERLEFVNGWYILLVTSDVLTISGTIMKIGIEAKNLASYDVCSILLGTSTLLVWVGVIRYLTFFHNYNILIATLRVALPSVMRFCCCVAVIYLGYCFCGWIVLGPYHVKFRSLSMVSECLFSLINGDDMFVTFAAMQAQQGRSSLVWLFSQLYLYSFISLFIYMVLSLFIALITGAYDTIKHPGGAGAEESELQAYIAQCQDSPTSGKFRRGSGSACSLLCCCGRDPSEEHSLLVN
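Calcium fluorescence in TRPML1-DL cells induced overnight with Tet: a 110 s read after compound pin addition, then a 110 s antagonist read after challenge with 54-4 at 4 uM final (EC80).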
TRHR PAM = TRH receptor (human) allosteric enhancement; P34981; TRHR cells, fluo-8 calcium fluorescence, EC20 TRH enhancement; enhancement, % at 2 µM; 0.66% of 360,000 active; in the data active = enhancement above about 30%; also: 0% is about no effect
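TRHR-expressing cells loaded with fluo-8 calcium dye were read kinetically (ex 480/em 530) during compound addition, then stimulated with an EC20 of TRH (10 nM final). Enhancement of the Gq-mediated intracellular calcium response was scored.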
TRPV1 PAM = human TRPV1 potentiation. TRPV1-expressing cells, Fluo-8 calcium influx, capsaicin EC20 potentiation. potentiation, % at 8.33 µM. 0.02% of 320,000 active. AID 540277; in the data active = potentiation above about 80%; inconclusive = between about 30% and that limit; also: 0% is about no effect
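Cells expressing TRPV1 were dye-loaded with Fluo-8 and read kinetically: 10 s baseline, 3 min after compound (agonist portion), then 2 min after EC20 capsaicin (allosteric enhancer portion). Calcium-bound dye fluorescence at 480/520 nm.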
TRPV1 agonist = activates the human vanilloid receptor TRPV1. AID 540275. 0.19% of 320,000 active. Q8NER1. activation, % at 8.33 µM. TRPV1-expressing cells, Fluo-8 calcium influx, agonist mode; in the data active = activation above about 80%; inconclusive = between about 30% and that limit; also: 0% is about no effect
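TRPV1-expressing cells were cultured overnight at 35.5C and loaded with Fluo-8 calcium dye for 40 to 90 min at room temperature. After a 10 s baseline, compound was added and calcium influx was read kinetically for 3 min (ex 480/em 520 nm).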
TRHR ag = TRH receptor (human) agonism. activation, % at 2 µM. TRHR cells, calcium flux fluo-8, FDSS agonist mode. 0.18% of 360,000 active. P34981. AID 493084; in the data active = activation above about 30%; also: 0% is about no effect
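Fluo-8-loaded TRHR cells; 10 s baseline, compound added, kinetic Ca2+ fluorescence read 1/s, agonist mode.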
TRPML1 agonist = agonists of human TRPML1 channel | 0.12% of 410,000 active | Q9GZU1 | AID 624414 | activation, % (concentration not given with the values) | TRPML1-expressing cells, Ca2+ dye fluorescence, FDSS; in the data active = activation above about 50%; inconclusive = mostly about 30% to 49%; also: 0% is about no effect
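TRPML1-DL cells, Tet-induced overnight (~16 h, 37 degrees C), loaded 45-90 min at room temperature with Ca8 no-wash calcium dye plus quencher. FDSS fluorescence: 10 s baseline, compound pin-transfer, 110 s agonist read, then EC80 54-4 (4uM final) and 110 s antagonist read.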
Starred values were filed as active, the others as inactive. Rows were chosen to be rich in hits. Some 0.96% of all compounds tested hit in one or more screens of this group.

What do the screens show for `O=[N+]([O-])c1ccc2c(c1)C=C/C2=C/c1ccccc1`?
TRPML1 agonist: -1

What do the screens show for `CNC(=O)c1ccc2nc(-c3cccc(C)c3)c(-c3cccc(C)c3)nc2c1`?
TRPML1 agonist: -1

What do the screens show for `CCCC(=O)Nc1ccccc1N1CCN(C(=O)C(C)C)CC1`?
TRPML1 blocker: -6; TRHR PAM: 32*; TRPV1 PAM: 4; TRPV1 agonist: -2; TRHR ag: -1; TRPML1 agonist: 1

What do the screens show for `CN(N=O)c1ccc(/C=C/c2ccnc3ccccc23)cc1`?
TRPML1 agonist: 3

How did COc1ccc(Br)cc1C1NC(c2ccc3c(c2)OCO3)=CC(c2ccccc2O)N1 (stereo not given) do in these assays?
TRPML1 agonist: 0

Results for O=C(c1cc(-c2ccc(O)cc2)on1)N1CCCCCC1 ?
TRPML1 blocker: -52*; TRHR PAM: 7; TRPV1 PAM: -1; TRPV1 agonist: -4; TRHR ag: -2; TRPML1 agonist: 3

How did Cc1ccc(Sc2cc(C)nc(-c3ccccn3)n2)cc1 do in these assays?
TRPML1 blocker: -7; TRHR PAM: 32*; TRPV1 PAM: -16; TRPV1 agonist: 12; TRHR ag: 0; TRPML1 agonist: 1

Results for CCOC(=O)C(NCCc1ccccc1F)(NC(=O)CC)C(F)(F)F (stereo not given) ?
TRPML1 blocker: 0; TRHR PAM: 34*; TRPV1 PAM: 3; TRPV1 agonist: -6; TRHR ag: -4; TRPML1 agonist: 0

Results for O=C(NNC(=S)NC(=O)c1cccnc1)c1ccccc1 ?
TRPML1 blocker: 17; TRHR PAM: -4; TRPV1 PAM: -6; TRPV1 agonist: -1; TRHR ag: 0; TRPML1 agonist: 0

What do the screens show for `COc1ccccc1N1C(=O)C2C(C(=O)c3ccccc3)=NN(c3ccc(Br)cc3)C2C1=O` (stereo not given)?
TRPML1 blocker: -13; TRHR PAM: 0; TRPV1 PAM: 15; TRPV1 agonist: 3; TRHR ag: 20; TRPML1 agonist: 9

What do the screens show for `CCOC(=O)CSc1nc2cc(OC)c(OC)cc2cc1C#N`?
TRPML1 agonist: -1

How did O=C(C1=C[C@@H](c2csc3ccccc23)C[C@@H](OCc2ccc(CO)cc2)O1)N1CCN(Cc2ccc3c(c2)OCO3)CC1 do in these assays?
TRPML1 blocker: 21; TRHR PAM: -1; TRPV1 PAM: 26; TRPV1 agonist: 7; TRHR ag: 1; TRPML1 agonist: 2

What do the screens show for `O=C(NCCN1CCCCC1)Nc1ccc(F)cc1F`?
TRPML1 blocker: -4; TRHR PAM: 37*; TRPV1 PAM: 15; TRPV1 agonist: 4; TRHR ag: 0; TRPML1 agonist: 0

How did CN(C)c1ccc(/C=C/c2ccnc3ccccc23)cc1N do in these assays?
TRPML1 agonist: 0

Results for COc1ccc(NC(=O)c2oc3ccccc3c2CSC)cn1 ?
TRPML1 blocker: 38; TRHR PAM: 0; TRPV1 PAM: -14; TRPV1 agonist: inconclusive; TRHR ag: 0; TRPML1 agonist: 2

How did CC[n+]1c(/C=C/Nc2ccccc2)oc2ccc(OC)cc21 do in these assays?
TRPML1 blocker: 8; TRHR PAM: 14; TRPV1 PAM: 13; TRPV1 agonist: 1; TRHR ag: 0; TRPML1 agonist: 1

What do the screens show for `Cc1cc(N2CCN(c3ccc(C(F)(F)F)cc3[N+](=O)[O-])CC2)c2ccccc2n1`?
TRPML1 blocker: -4; TRHR PAM: 35*; TRPV1 PAM: 7; TRPV1 agonist: 1; TRHR ag: 0; TRPML1 agonist: -1

Results for Cc1sc2ccccc2[n+]1C ?
TRPML1 agonist: 2

What do the screens show for `CC1Nc2ccccc2C(=O)N1NS(C)(=O)=O` (stereo not given)?
TRPML1 blocker: 3; TRHR PAM: 33*; TRPV1 PAM: 0; TRPV1 agonist: 1; TRHR ag: 0; TRPML1 agonist: 0
